This is an account of results in PubChem BioAssay (EPA / NIEHS).

SMILES strings stand for the structures. Where “and” joins values, the source holds several entries; their conditions need not be identical. Equal entries are not always repeated. Records with an inconclusive call do not appear. Some structures have more than one record in an assay (separate samples or runs), and their calls can disagree. Calls of active or inactive are those of the source. How the source made its calls, unless noted: active means hit-call score of the fitted dose curve at least 0.9, where 1 is the maximum; inactive means score below 0.9.

Test [1] in a line: CCTE_Harrill_HTTr_CellCount_MCF7: CCTE's Cell Proliferation Assessment for the High-Throughput Transcriptomics (HTTr) Platform, Harrill Lab (AID 2284012; active means hit-call score of the fitted dose curve at least 0.9, where 1 is the maximum;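 further: count of Hoechst-stained nuclei per well by high-content imaging in MCF-7 cells; cells exposed to compound for six hours; intended direction is loss of nuclei count meaning fewer cells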). A digest of the protocol:
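Chemicals in eight-point dilution series are added to MCF-7 cells for six hours, nuclei are stained with Hoechst and imaged, and per-well nuclei counts are fitted in both directions relative to DMSO controls.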

Read-out in test [2]: Human Leukocyte Antigen - DR isotype (HLADR), HLA-DRA (gene 3122)
The test is described as follows: BSK_3C_HLADR: BioMAP Diversity Plus: 3C Assay for Human Leukocyte Antigen - DR isotype (HLADR) Biomarker Activity (AID 2283019).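 On outcome: ELISA of cell-surface HLA-DR on HUVEC 24 h after dosing.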 To be noted: primary human endothelial cells (HUVEC); actives raise or lower the signal. The method in brief:
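Endothelial cells from human umbilical vein are treated with test chemical; after 24 h, HLA-DR levels are measured by ELISA. Data are fitted in both directions using DMSO as the baseline.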

Test [3] can be described thus: BSK_3C_Vis: BioMAP Diversity Plus: 3C Assay for Morphology Visualization (AID 2283025).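 Further: fitted both ways so gain or loss versus DMSO counts.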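 On AC50: light microscopy image of cell morphology used as background control.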 To be noted: primary human endothelial cells (HUVEC). The method in brief: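 Chemicals were added to primary human umbilical vein endothelium, cells were incubated 24 h, and morphology was then visualized by light microscopy. Gain or loss of signal was fitted bidirectionally relative to DMSO.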

Read-out in test [4]: Vascular endothelial growth factor receptor 2 (Homo sapiens) (UniProt P35968)
The test is described as follows: BSK_4H_VEGFRII: BioMAP Diversity Plus: 4H Assay for Vascular endothelial growth factor receptor 2 (VEGFR2) Biomarker Activity (AID 2283031). To be noted: primary human endothelial cells (HUVEC); actives raise or lower the signal. The method in brief: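 VEGFRII levels on human vascular endothelial primary cells were determined by ELISA at 24 hours post-dosing, with gain- or loss-of-signal fitted against DMSO controls.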

Read-out in test [5]: Transforming growth factor beta 1 (TGFb1), TGFB1 (gene 7040)
The test is described as follows: BSK_BE3C_TGFb1: BioMAP Diversity Plus: BE3C Assay for Transforming growth factor beta 1 (TGFb1) Biomarker Activity (AID 2283036). Particulars: primary human bronchial epithelial cells; actives raise or lower the signal. A digest of the protocol:
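Primary human lung bronchial epithelial cells; compound exposure 24 h; TGF-b1 by ELISA; bidirectional fit, DMSO baseline. Parallel SRB total-protein staining for cytotoxicity.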

Read-out in test [6]: Interleukin-8 (IL8), CXCL8 (gene 3576)
The test is described as follows: BSK_CASM3C_IL8: BioMAP Diversity Plus: CASM3C Assay for Interleukin-8 (IL8) Biomarker Activity (AID 2283042).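 Further: IL-8 protein level quantified by ELISA.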 Particulars: primary human coronary artery smooth muscle cells; actives raise or lower the signal.

Read-out in test [7]: Monokine induced gamma interferon (MIG), CXCL9 (gene 4283)
The test is described as follows: BSK_CASM3C_MIG: BioMAP Diversity Plus: CASM3C Assay for Monokine induced gamma interferon (MIG) Biomarker Activity (AID 2283048).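 Further: MIG protein level measured by ELISA.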 To be noted: primary human coronary artery smooth muscle cells; actives raise or lower the signal.

Read-out in test [8]: Urokinase-type plasminogen activator receptor (uPAR), PLAUR (gene 5329)
The test is described as follows: BSK_CASM3C_uPAR: BioMAP Diversity Plus: CASM3C Assay for Urokinase-type plasminogen activator receptor (uPAR) Biomarker Activity (AID 2283054).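 Further: cell-surface uPAR protein level quantified by ELISA.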 To be noted: primary human coronary artery smooth muscle cells; actives raise or lower the signal.

Read-out in test [9]: Intercellular Adhesion Molecule 1 (ICAM1), ICAM1 (gene 3383)
The test is described as follows: BSK_KF3CT_ICAM1: BioMAP Diversity Plus: KF3CT Assay for Intercellular Adhesion Molecule 1 (ICAM1) Biomarker Activity (AID 2283067). Particulars: primary human keratinocytes with fibroblasts; actives raise or lower the signal. The method in brief: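 Dose the keratinocyte/fibroblast co-culture, wait 24 h, measure ICAM-1 by ELISA, then fit increases or decreases against DMSO. Cytotoxicity is checked in parallel cultures by SRB total-protein staining.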

Read-out in test [10]: Transforming growth factor beta 1 (TGFb1), TGFB1 (gene 7040)
The test is described as follows: BSK_KF3CT_TGFb1: BioMAP Diversity Plus: KF3CT Assay for Transforming growth factor beta 1 (TGFb1) Biomarker Activity (AID 2283072). Particulars: primary human keratinocytes with fibroblasts; actives raise or lower the signal. A digest of the protocol: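 Primary human skin cells (keratinocytes, foreskin fibroblasts) were co-cultured, exposed to test chemical and sampled at 24 h. TGF-b1 levels were measured by ELISA and fitted bidirectionally relative to DMSO.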

Read-out in test [11]: C-C motif chemokine 2 (Homo sapiens) (UniProt P13500)
The test is described as follows: BSK_KF3CT_MCP1: BioMAP Diversity Plus: KF3CT Assay for Monocyte Chemoattractant Protein 1 (MCP1/CCL2) Biomarker Activity (AID 2283073). Particulars: primary human keratinocytes with fibroblasts; actives raise or lower the signal. A digest of the protocol:
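Keratinocytes and foreskin fibroblasts were co-cultured, dosed with chemical, and sampled 24 h later. MCP-1 was quantified by ELISA, and the endpoint was analyzed with bidirectional fitting using DMSO as negative control.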

Read-out in test [12]: Vascular cell adhesion molecule 1 (VCAM1), VCAM1 (gene 7412)
The test is described as follows: BSK_LPS_VCAM1: BioMAP Diversity Plus: LPS Assay for Vascular cell adhesion molecule 1 (VCAM1) Biomarker Activity (AID 2283086). Particulars: primary human HUVEC with PBMC; actives raise or lower the signal. A digest of the protocol: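 HUVEC + PBMC co-culture, LPS system; compound 24 h; VCAM-1 by ELISA; bidirectional fit vs DMSO control; parallel SRB (0.1%, TCA-fixed, 560 nm) for cytotoxicity.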

Read-out in a further test: CD40, CD40 (gene 958)
The test is described as follows: BSK_SAg_CD40: BioMAP Diversity Plus: SAg Assay for CD40 Biomarker Activity (AID 2283088). To be noted: primary human HUVEC with PBMC; actives raise or lower the signal. A digest of the protocol: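 Fluorescence ELISA read-out of CD40 from umbilical vein endothelium plus peripheral blood mononuclear cells, sampled 24 h after dosing. Values come from bidirectional curve fitting with DMSO as baseline.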

Test [13] in a line: BSK_SAg_PBMCCytotoxicity: PBMC Cytotoxicity Assessment in the BioMAP Diversity Plus: SAg Assay (AID 2283093).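 Further: PBMC viability measured as Alamar Blue reduction fluorescence at 546/580 nm; fitted both ways against DMSO so a hit may be loss or gain of signal.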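 On AC50: PBMC superantigen activated with SEB plus TSST-1 one hour after compound addition.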 To be noted: primary human HUVEC with PBMC. The method in brief: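 Compound added to 75,000 PBMC/well for 1 h; SEB and TSST-1 then added at 20 ng/mL final each; 90 h incubation; Alamar Blue 6 h; read 546/580 nm ex/em. Activity fitted bidirectionally relative to DMSO baseline.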

Read-out in test [14]: Interleukin-8 (IL8), CXCL8 (gene 3576)
The test is described as follows: BSK_SAg_IL8: BioMAP Diversity Plus: SAg Assay for Interleukin-8 (IL8) Biomarker Activity (AID 2283094). To be noted: primary human HUVEC with PBMC; actives raise or lower the signal. A digest of the protocol: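 ELISA read-out of IL-8 in a primary human vascular co-culture (umbilical vein endothelium plus PBMC), taken 24 h after compound addition. Values derive from bidirectional fits against DMSO negative controls.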

Test [15] can be described thus: BSK_SAg_SRB: Viability Assessment in the BioMAP Diversity Plus: SAg Assay (AID 2283096).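 Further: cells read one day after compound addition; hits may be either gain or loss of signal compared with DMSO.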 To be noted: primary human HUVEC with PBMC. The method in brief: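 Total protein by sulforhodamine B staining, 24 h after dosing, in HUVEC–PBMC co-culture; DMSO-referenced bidirectional fitting.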
Test [16] is described as follows: BSK_BT_Bcell_Proliferation: Viability Assessment in the BioMAP Diversity Plus: BT Assay for B cell Proliferation (AID 2284227). To be noted: primary human B cells with PBMC. The method in brief:
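Human B cells co-cultured with PBMC were dosed with test chemicals and relative cell number was quantified by SRB staining at 72 h. Cells were fixed in 10% TCA, stained with 0.1% SRB and read at 560 nm. Activity was fitted in the positive direction against DMSO.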

Read-out in test [17]: Interleukin 6 (IL6), IL6 (gene 3569)
The test is described as follows: BSK_BT_xIL6: BioMAP Diversity Plus: BT Assay for Interleukin 6 (IL6) Biomarker Activity (AID 2284228). Particulars: primary human B cells with PBMC. A digest of the protocol:
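Chemical added to human B cell/PBMC co-culture → 24 h → supernatant IL-6 by Luminex xMAP → fit vs DMSO baseline, upward direction.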

Read-out in test [18]: Interleukin 17A (IL17A), IL17A (gene 3605)
The test is described as follows: BSK_BT_xIL17A: BioMAP Diversity Plus: BT Assay for Interleukin 17A (IL17A) Biomarker Activity (AID 2284229). Particulars: primary human B cells with PBMC. The method in brief: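 Chemicals were added to a human B cell and PBMC co-culture. After 24 h, secreted IL-17A was measured with Luminex xMAP. Curves were fitted in the positive direction, with DMSO wells as baseline.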

Read-out in test [19]: Collagen IV, COL4A1 (gene 1282)
The test is described as follows: BSK_MyoF_CollagenIV: BioMAP Diversity Plus: MyoF Assay for Collagen IV Biomarker Activity (AID 2284247). To be noted: primary human lung fibroblasts. The method in brief: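 Steps: dose human lung fibroblasts; culture 24 h; quantify Collagen IV by ELISA; fit increase versus DMSO control. Parallel SRB total-protein staining (0.1% SRB after 10% TCA fixation, 560 nm) tracks overt cytotoxicity.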

As for `CCC(C)(C)O`, in test [1], the compound was called inactive.

Regarding `O=P1(NCCCl)OCCCN1CCCl` (configuration not stated), the outcome in [2], in test [3], in [4], in [5], in test [6] and in [7] was inactive. The outcome was “inactive” in [8]; “inactive” in test [9]; “inactive” in [10]; “inactive” in test [11]; “inactive” in test [12]; “inactive” in the test with CD40, CD40 (gene 958). Further, the outcome in [13], in test [14], in [15], in [16], in test [17] and in [18] was inactive. The outcome in [19] was inactive.

Consider `CC(C)(O)C#N`, for which, in test [1], the compound was classed as inactive.

For the compound `CC(C)CCCCCCCOC(=O)c1ccccc1C(=O)OCCCCCCCC(C)C`, the outcome in test [2], in [3], in test [4], in test [5], in test [6] and in test [7] was inactive. The outcome was “inactive” in [8]; “inactive” in test [9]; “inactive” in test [10]; “inactive” in test [11]; “inactive” in [12]; “inactive” in the test with CD40, CD40 (gene 958). Further, the result in test [13], in test [14], in [15], in test [16], in test [17] and in [18] was inactive. Also, the result in test [19] was inactive.

Turning to `Oc1cc(Cl)ccc1Cl`, the result in test [2], in test [3], in test [4], in [5], in test [6] and in test [7] was inactive. For the same compound, the outcome in test [8] was “inactive”; in test [9] it was “inactive”; in [10], “inactive”; in test [11], “inactive”; in [12], “inactive”; with CD40, CD40 (gene 958), “inactive”. The result in test [13], in test [14], in test [15], in [1], in test [16] and in test [17] was inactive. For the same compound, the result in [18] and in [19] was inactive.

Consider `O=C1C=CC(=O)C=C1`, for which the AC50 in test [2] was 28.8 µM (active) and 13.8 µM (active); in test [3], 8.8 µM (active); in test [9] it was 24.5 µM (active) and 21.7 µM (active); in test [10], 29.9 µM (active) and 12.4 µM (active); in test [11], 27.7 µM (active) and 16.1 µM (active); in test [12], 20 µM (active). The AC50 was 29 µM (active) and 27.7 µM (active) with CD40, CD40 (gene 958); 9.09 µM (active) and 7.38 µM (active) in test [13]; 17.8 µM (active) and 24.2 µM (active) in [16]; 11.3 µM (active) and 25.7 µM (active) in test [17]; 13.6 µM (active) and 20 µM (active) in [18]; 34.4 µM (active) in test [19]. Further, the outcome in test [3], in [4], in [5], in test [6], in test [7] and in [8] was inactive. Moreover, the result in test [14], in test [15] and in test [19] was inactive.

Turning to `C[N+](C)(C)CC(=O)O`, the result in [1] was inactive.

Consider `O=[N+]([O-])c1ccc(Cl)cc1`, for which the result in [2], in test [3], in test [4], in test [5], in test [6] and in test [7] was inactive. In addition, the outcome in [8] is “inactive”; in test [9], “inactive”; in test [10] it was “inactive”; in [11] it was “inactive”; in test [12] it was “inactive”; with CD40, CD40 (gene 958), “inactive”. The outcome in test [13], in [14] and in [15] was inactive.
